Molecules are shown by their SMILES. Among all 2,100 compounds or so, about 260 (12%) were called active. Not shown: some 58% with an inconclusive outcome. This is one part of the list. Values without a mark were called inactive. Calls come from the whole dose curve; as a rule, active = well fitted cell-killing curve with a large enough effect; inconclusive = small, poorly fitted or top-dose-only effect, or effect the other way; inactive = flat fitted curve, though single readings scatter.
Potency is the fitted concentration of half-maximal effect.

This test in a line: Viability Counterscreen for Confirmatory qHTS for Inhibitors of ATXN expression. Note: nearly all actives have a fitted effect of over 50% in size. As to conditions: HEK-293 ATXN2-luc cells viability, CellTiter-Fluor, 24 h; activity change, negative = cytotoxicity: at the top concentration. In a few lines: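 Luminescence read-out (SteadyGlo, 5 min) followed a 30 min Gly-Phe-AFC (25 uM final) viability fluorescence read. ATXN2-luciferase reporter cells were exposed 24 h to a dilution series. Medium-only wells served as the 100% inhibition reference.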
(The purpose of a counterscreen is to sort out artefacts and off-target activity.)
As for `COc1ccccc1Cc1c(-c2ccco2)nc2c(C)cc(Br)cn12`, the Potency was 10 µM (active).

Take `C/C(=N\NC(=O)c1ccc(CN2CCc3ccccc3C2)cc1)c1ccccc1O`: the “activity change, negative = cytotoxicity” value is -15.3%.

For `COc1cc2ccnc(Cc3cccc(OC)c3OC)c2cc1OC`, the “activity change, negative = cytotoxicity” value was -15.2% [at 57.5 µM].

As to `COc1ccc(C(=O)/C=C/c2cccc(OCc3ccccc3)c2)cc1CSCC(=O)O`, the “activity change, negative = cytotoxicity” value was -25.6%.

For `COc1ccc(-c2csc(NC(=O)c3ccccc3NS(=O)(=O)c3ccc(F)c(F)c3)n2)cc1`, the Potency is 5.62 µM (active).

`Cc1ccc(C(=O)N2CCN(c3ccc(NC(=S)NC(=O)c4cccs4)cc3)CC2)cc1`: the “activity change, negative = cytotoxicity” value was -13.9%.

For the molecule `Cc1cc(C)c2nc(NNC(=O)c3cc(-c4cccs4)nc4ccccc34)sc2c1`, the “activity change, negative = cytotoxicity” value is -22.8%.

Take `CC(C)(C)c1ccc(OCCn2nc(C(=O)O)c3ccccc3c2=O)cc1`: the “activity change, negative = cytotoxicity” value was -26.5% [at 57.5 µM].

As for `Cc1cc2c(N=O)c(NO)ccc2[nH]1`, the Potency is 12.6 µM (active).

Consider `Cc1sc2cc3c(c(C(=O)c4ccccc4)[n+]2c1C)-c1cccc2cccc-3c12`, for which the Potency was 12.6 µM (active).

As to `COc1cc(/C=C(/C#N)C(=O)NCCc2c[nH]c3ccccc23)ccc1OCc1ccccc1F`, the Potency was 25.1 µM (active).

As to `Cn1c(CO)c(-c2ccccc2)c2cc([N+](=O)[O-])ccc21`, the “activity change, negative = cytotoxicity” value is -14.2%.

With `CC(C)(C)NCC(=Cc1ccccc1)C(=O)c1ccccc1`, the Potency is 3.55 µM (active).

Take `CCOC(=O)Nc1ccc(N2CCOCC2)c(S(=O)(=O)Nc2ccc(Cl)cc2)c1`: the “activity change, negative = cytotoxicity” value is -10.2%.

Consider `CCn1c2ccccc2c2cc(NC(=O)COC(=O)C3CCC(=O)N3)ccc21` (stereo not given), for which the “activity change, negative = cytotoxicity” value is -15.2% [at 57.5 µM].

Regarding `CC(Sc1nnc2c(n1)[nH]c1ccccc12)C(=O)N(C)C1CCCCC1` (stereo not given), the Potency was 20 µM (active).

As for `COc1ccc(-c2cc(C3CCN(c4ccc(C(C)=O)cc4[N+](=O)[O-])CC3)[nH]n2)cc1`, the Potency is 28.2 µM (active).

In the case of `COc1ccccc1N1CCN(Cc2ccc(O)c3ncccc23)CC1`, the Potency is 2.82 µM (active).

In the case of `COc1ccc(Oc2c(Cl)cnn(-c3ccccc3)c2=O)cc1`, the Potency was 3.16 µM (active).

Turning to `Cc1onc(-c2ccccc2)c1C(=O)Nc1ccc(S(=O)(=O)NC(C)(C)C)cc1`, the “activity change, negative = cytotoxicity” value was -0.495% [at 57.5 µM].

Take `CCc1nc2ccc(C(=O)N(C)Cc3ccccc3)cn2c1N(C)Cc1ccc(OC)cc1`: the “activity change, negative = cytotoxicity” value was -14.2% [at 57.5 µM].

For `Brc1cnc2nc(SCc3nc4ccccc4[nH]3)[nH]c2c1`, the “activity change, negative = cytotoxicity” value was -3.43%.

As to `Cc1ccnc(N2C(=O)c3cccc4c([N+](=O)[O-])ccc(c34)C2=O)c1`, the “activity change, negative = cytotoxicity” value is 4.13% [at 57.5 µM].

On to `Cc1cc(C)n(-c2ccc(C(=O)N3CCN(S(=O)(=O)c4cccc(Br)c4)CC3)cc2)n1`, for which the “activity change, negative = cytotoxicity” value is -15.9%.

As to `OC(c1ccccn1)(c1ccccn1)c1ccccn1`, the “activity change, negative = cytotoxicity” value is -12.8%.

In the case of `O=C(Nc1nc(NC(=O)c2ccco2)n(-c2ccccc2)n1)c1ccccc1`, the Potency was 22.4 µM (active).

With `COC(=O)c1ccc(/C=C2/SC(=S)N(CCCC(=O)Nc3ccccn3)C2=O)cc1`, the Potency was 28.2 µM (active).

For `Cc1cc(C)cc(OCC(=O)NNC(=S)NC(=O)C2CC2)c1`, the “activity change, negative = cytotoxicity” value is 1.25%.

As for `O=c1c2c(nc3c(-c4ccc(Cl)cc4)c[nH]n13)CCC2`, the “activity change, negative = cytotoxicity” value was -24.2%.

Take `COc1ccc(C(NC(C)=O)c2cc(Cl)c3cccnc3c2O)cc1OC` (stereo not given): the Potency was 10 µM (active).

Consider `N#Cc1ccccc1NC(=O)C1SC(=Nc2ccccc2)C(C(=O)Nc2ccc(Cl)cc2)=C1N` (stereo not given), for which the “activity change, negative = cytotoxicity” value was 3.17%.

On to `CC(=O)Oc1ccc(C23c4ccccc4C2(OC(C)=O)c2cc(OC(C)=O)ccc23)cc1` (stereo not given), for which the Potency is 28.2 µM (active).

Consider `Cc1cc(O)c(C(C)C)cc1N=Cc1ccccc1[N+](=O)[O-]`, for which the “activity change, negative = cytotoxicity” value is -7.78% [at 57.5 µM].

`Nc1c(C(=O)NCCN2CCOCC2)c2nc3ccccc3nc2n1CCc1ccccc1F`: the “activity change, negative = cytotoxicity” value was 9.01% [at 57.5 µM].

Consider `O=C(NNc1ccnc2cc(Cl)ccc12)C1CCCCC1`, for which the “activity change, negative = cytotoxicity” value is -17%.

With `O=[N+]([O-])c1ccc(NC(c2ccccc2)c2ccc3cccnc3c2O)cc1` (stereo not given), the Potency is 7.94 µM (active).

Take `CSCC[C@H](NC(=O)OC(C)(C)C)C(=O)N/N=C/c1cccc2cccnc12`: the “activity change, negative = cytotoxicity” value was -27.5% [at 57.5 µM].

Consider `CCOC(=O)N1CCN(S(=O)(=O)c2ccc(C(=O)NNc3nc4c(C)cc(C)cc4s3)cc2)CC1`, for which the “activity change, negative = cytotoxicity” value was -28.2%.

With `CC(C)c1cccc(C(C)C)c1Nc1cn[nH]c1`, the “activity change, negative = cytotoxicity” value is -9.61%.

In the case of `COC(=O)c1sc(NC(=O)c2ccc(OC)cc2OC)nc1C`, the “activity change, negative = cytotoxicity” value is -11.6% [at 57.5 µM].

In the case of `COc1ccc(-c2n(CC(=O)OC3CC(C)CCC3C(C)C)c3ccccc3[n+]2C)cc1` (stereo not given), the Potency was 10 µM (active).

For the molecule `O=C(NCC1CC1)c1ccc2c(c1)S(=O)(=O)c1cc(Cl)ccc1C2=O`, the “activity change, negative = cytotoxicity” value is -16.3%.

Consider `COc1ccc(NC2=NCC(Cc3ccc(Br)cc3)S2)cc1` (stereo not given), for which the “activity change, negative = cytotoxicity” value was -15.6%.

Take `COc1ccc2nc(C)cc(NCc3cccc(C(F)(F)F)c3)c2c1`: the Potency was 22.4 µM (active).

Regarding `O=C(NC(=S)NCc1nc2ccccc2[nH]1)c1ccc(F)cc1`, the “activity change, negative = cytotoxicity” value is -4.93%.

For `CCOC(=O)c1ccc(N=c2sc(C(=O)OC)cc(=O)n2-c2ccc(C(=O)OCC)cc2)cc1`, the “activity change, negative = cytotoxicity” value was -19.2%.

As to `Cc1c(N=C2C=CC(=O)c3ccccc32)c(=O)n(-c2ccccc2)n1C`, the Potency was 28.2 µM (active).

On to `Nc1nc(NCCCN2CCOCC2)nc(Nc2ccccc2F)c1[N+](=O)[O-]`, for which the “activity change, negative = cytotoxicity” value was -10.7% [at 57.5 µM].

Turning to `COCCCNCCCOc1ccc(Cl)cc1C(C)(C)C`, the Potency is 35.5 µM (active).

As for `Cc1cccc(N2CCN(S(=O)(=O)c3ccc4c(c3)C(C)(C)C(=O)N4C)CC2)c1C`, the “activity change, negative = cytotoxicity” value is -12% [at 57.5 µM].

Turning to `CCOC(=O)/C=C/C(=O)Nc1ccc(Oc2ccccc2)cc1`, the “activity change, negative = cytotoxicity” value is -17.2%.

As to `CCC(=O)OC1(C(C)=O)CCC2C3CCC4=CC(=O)CCC4(C)C3CCC21C` (stereo not given), the “activity change, negative = cytotoxicity” value is -8.08% [at 57.5 µM].

In the case of `c1cc2c(cc1-c1cnc3n1CCC3)OCCO2`, the “activity change, negative = cytotoxicity” value was -28.7% [at 57.5 µM].

As to `COc1ccc(CC(N)c2csc(Nc3ccc(C(=O)c4ccccc4)cc3)n2)cc1` (stereo not given), the “activity change, negative = cytotoxicity” value was -23%.

For the molecule `N=c1ccn(CC(=O)c2ccc(-c3ccccc3)cc2)cc1`, the “activity change, negative = cytotoxicity” value is -19.1%.

Consider `CCCCC(=O)OCC(=O)C1(O)Cc2c(O)c3c(c(O)c2C(OC2CC(NC(=O)C(F)(F)F)C(O)C(C)O2)C1)C(=O)c1c(OC)cccc1C3=O` (stereo not given), for which the Potency is 15.8 µM (active).

As for `COc1cc2c(C(=O)N3CCOCC3)c(CSc3ccccc3)n(C)c2cc1Br`, the “activity change, negative = cytotoxicity” value was -20.7% [at 57.5 µM].

Regarding `CCCCCCc1cc2cc(C(=O)Nc3ccccc3)c(=O)oc2cc1O`, the “activity change, negative = cytotoxicity” value was 14.7%.

For `O=C(N/N=C/c1cc(Cl)ccc1O)c1cccnc1`, the “activity change, negative = cytotoxicity” value is 4.12%.

`Cc1c(CC(=O)NCCCC(=O)O)c(=O)oc2cc3c(cc12)CCC(C)(C)O3`: the “activity change, negative = cytotoxicity” value is -20.8% [at 57.5 µM].

Consider `NC(=O)c1cccc(Nc2nc(C(N)Cc3ccc(C(F)(F)F)cc3)cs2)n1` (stereo not given), for which the “activity change, negative = cytotoxicity” value was -3.62%.

On to `CC(C)CCNC(=O)COc1cccc2c1OC(C)(C)C2`, for which the “activity change, negative = cytotoxicity” value was -12.4% [at 57.5 µM].

Take `CCCC/C(C)=N/NC(=O)c1cn(-c2ccccc2)nc1-c1ccccc1`: the “activity change, negative = cytotoxicity” value is 4.09%.

In the case of `COc1ccc(CC(N)c2csc(NC(=O)c3ccccc3OC)n2)cc1` (stereo not given), the “activity change, negative = cytotoxicity” value is -15.7% [at 57.5 µM].

Take `Cc1cc(=O)[nH]c(N=N/C(=N/Nc2ccccc2C)c2ccccc2)n1`: the Potency was 12.6 µM (active).

Values taken from PubChem BioAssay AID1745850 (National Center for Advancing Translational Sciences (NCATS), 2022).
